Structures are written as SMILES.

The source of these data is the supplement of paper PMC4206467.

For this experiment, the system named is Perkinsus marinus PRA240. Nature of the experiment: ATP content (proliferation) relative to DMSO control; higher = more parasite growth (less inhibition). The note with it: 20 µM; 4 days. Here is the method: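 Perkinsus marinus PRA240 trophozoites (2-5x10^6 cells/ml, 100 µl, 96-well) were exposed once to MMV Malaria Box compounds at 20 µM (0.1% DMSO) in triplicate. ATP content (ATPlite bioluminescence) was read at day 4 post-exposure and normalised to DMSO + cells control wells (100% activity). Compounds were identified by joining plate and well to the Malaria Box list.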
Take `Oc1ccc(C(=C(Cl)Cl)c2ccc(O)cc2)cc1`: the ATP content was found to be 137%. The compound `CCOc1c(Cl)cc(CNC(C)C(O)c2ccccc2)cc1OC` (stereo not given) displayed an ATP content of 75.7%. The result for `CCCCCCc1cc(O)c2c3c(c(=O)oc2c1)CCC(C)C3` (stereo not given) reads 33.1%; that for `CN(N=O)C1=C(NC2CCCCC2)C(=O)c2ccccc2C1=O`, 45.9%. The result for `COc1cc(CNCCc2ccc(Cl)cc2)cc(OC)c1O` reads 130%; that for `CCOc1cc(CNC(C)C(O)c2ccccc2)cc(Cl)c1OCC` (stereo not given), 120%. The result for `Oc1ccc(Br)cc1CN1CCN(Cc2ccc(Cl)cc2)CC1` reads 129%. On to `COc1ccc(CN2CCN(Cc3ccccc3)CC2)c(O)c1`, for which the ATP content stood at 194%. Take `O=C(CCc1ccco1)NC1CCN(CC2(c3ccc(Cl)cc3)CCC2)CC1`: the ATP content was determined as 103%.

For `Oc1ccc(Br)cc1CN1CCN(Cc2cccc(F)c2)CC1`, the ATP content was determined as 95.2%.
